Laboratory results reported in PubChem BioAssay (NCI).
About 83,000 compounds went through this panel and 20% of them were active in at least one assay; those are over-represented in the sample as a whole.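 Method: cells in 96-well plates; compound added at one concentration; 48 h incubation; percent growth measured; values under 10 scored active.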 Calls of active or inactive are those of the source.

What follows are compounds tested on HL-60(TB) leukemia (assay: NCI-60 one-dose screen, 48 h (100 = growth as untreated, 0 = no growth, -100 = all killed)). Conditions: 10 µM unless noted.
In the case of `CC(=O)N(N=O)c1ccc([N+](=O)[O-])cc1Cl`, the growth is reported as 55.7% (inactive).
`COc1cc(NC(=O)CSc2nc3ccc(C)cc3c(=O)n2-c2ccccc2)cc(OC)c1OC` was tested, and the growth was 89.1% (inactive).
For `CC(=O)Cc1cccnc1`, the growth was 82.4% (inactive).
In the case of `O=C(O)COc1ccc(OCC(=O)O)cc1`, the growth is reported as -1.78% (active).
In the case of `COC(=O)c1c2c(c(C)[n+]([O-])c1C)C(=O)C(NCc1ccc(F)c(Cl)c1)=CC2=O`, the growth is reported as -54.6% (active).
`CN(C)CC(O)c1ccc(/C=C/c2ccc(Cl)cc2)cc1` (stereo not given) was tested, and the growth was -43.6% (active).
With `COc1ncc(-c2ccc3nccc(C#CCCCCC(=O)O)c3c2)cc1NS(=O)(=O)c1ccc(F)cc1F` the growth was 26.8% (inactive).
For `COc1ccccc1-c1ccc2nc(NC(=O)Nc3cc(C(F)(F)F)cc(C(F)(F)F)c3)sc2c1`, the growth was -34.5% (active).
With `O=C1C=C(Cl)C(=O)c2ccccc21` the growth was 57.3% (inactive).
With `CCCCCCCCCCCCOB(OCCCCCCCCCCCC)OCCCCCCCCCCCC` the growth was 107% (inactive).
`CCC(C)(C)c1ccc(Nc2ccc(Nc3ccc(C(C)(C)CC)cc3)cc2)cc1` was tested, and the growth was 47.5% (inactive).
In the case of `Cc1ccc(/C=C2\CNC/C(=C\c3ccc(C)cc3)C2=O)cc1`, the growth is reported as -29.1% (active).
For `COc1ccc(Nc2ncc(I)c(NCCCNC(=O)C3CCC3)n2)cc1`, the growth was -37.6% (active).
For `COc1cc2c(-c3nc4cc(Cl)c(F)cc4s3)cc(=O)oc2c(C)c1OC`, the growth was -56.2% (active).
`CN1CCn2c(c(Sc3ccc(C(=O)NO)cc3)c3ccccc32)C1=O` was tested, and the growth was -1.35% (active).
In the case of `CSc1nc2sc3c(c2c(=O)n1-c1ccc(C(C)C)cc1)CCC(=O)C3`, the growth is reported as 6.88% (active).
With `COC(=O)c1cccc(Br)c1` the growth was 81.6% (inactive).
`CCOC(=O)c1sc2nc(-c3cccc(OC)c3)nc(N3CCOCC3)c2c1C` was tested, and the growth was 101% (inactive).
With `CCn1cc(C(=O)O)c(=O)c2cc(F)c(N3CCNCC3)cc21` the growth was 96.9% (inactive).
For `C=CCNc1ccc2c3c(cccc13)C(=O)N(N1C(=O)c3cccc4cccc(c34)C1=O)C2=O`, the growth was 102% (inactive).
For `COC(=O)c1ccc2c(C(=Nc3ccc(N(C)C(=O)CN4CCN(C)CC4)cc3)c3ccccc3)c(O)[nH]c2c1`, the growth was 70.8% (inactive).
`O=C(N=Nc1c(Cl)c(O)c2ccccc2c1O)C(=O)Nc1cccc(C(F)(F)F)c1` was tested, and the growth was 6.33% (active).
With `CCCCN(C)N=Nc1ccc(C(N)=O)cc1` the growth was 73.5% (inactive).
With `OC(Cc1cc(CC(O)(C(F)(F)F)C(F)(F)F)nc(CC(O)(C(F)(F)F)C(F)(F)F)c1)(C(F)(F)F)C(F)(F)F` the growth was -24.5% (active).
With `Cc1ccc2c(n1)C[C@H](C(C)(C)O)CC[C@H]2C` the growth was 103% (inactive).
`CN1CCC2(CC1)N=C(SCC(=O)Nc1cnc3ccccc3c1)C(c1ccc(Br)cc1)=N2` was tested, and the growth was -40.7% (active).
In the case of `O=C(N/N=C/c1c(Cl)cccc1Cl)c1ccccc1Nc1cccc(C(F)(F)F)c1`, the growth is reported as 95.3% (inactive).
With `COc1ccccc1C(=O)/C=C/c1ccccc1` the growth was 77% (inactive).
For `C=C1CC2(OC1=O)C(=O)N(CCCCCCCN1C(=O)C3(CC(=C)C(=O)O3)c3ccccc31)c1ccccc12` (stereo not given), the growth was 11.7% (inactive).
With `NC(N)=N/N=C\c1ccc(OCc2ccccc2)cc1` the growth was 43.1% (inactive).
`COc1ccc(-n2cnc3cc(C(=O)N4CCCCC4)ccc32)cc1` was tested, and the growth was 105% (inactive).
`Oc1ccc(CCl)c2cccnc12` was tested, and the growth was 81% (inactive).
For `O=C1NC(=O)C(=Cc2cc(-c3ccc(Cl)cc3)n(-c3ccccc3)n2)C(=O)N1`, the growth was 89.5% (inactive).
`Cc1ccc(-c2nc(C(Cl)Cl)nc3cc(C)nn23)cc1` was tested, and the growth was -1.36% (active).
In the case of `CC1=CC(=O)OC1C/C=C(\C)CCC1[C@@]2(C)CCC[C@@](C)(C(=O)O)C2CC[C@@]1(C)O` (stereo not given in full), the growth is reported as 95.8% (inactive).
For `Cc1cc(NC(=O)Nc2cc(Cl)ccc2C)no1`, the growth was 88.4% (inactive).
In the case of `N#CCCc1c[nH]c2ccccc12`, the growth is reported as 99.3% (inactive).
`Cc1ccc(NC(=O)c2ccccc2Cl)cc1` was tested, and the growth was 86.1% (inactive).
In the case of `N#Cc1ccc(O)c(C2=NCC(c3cccc(Oc4ccccc4)c3)O2)c1` (stereo not given), the growth is reported as -8.73% (active).
For `C/C(C=O)=C\c1ccc2c(c1)OCO2`, the growth was 102% (inactive).
